Screening results (PubChem BioAssay)
Shown is part of a subset that was picked to be rich in hits.
Pf Dd2 inh: qHTS Primary assay for Inhibitors of Plasmodium falciparum Dd2 growth in vitro | P. falciparum Dd2 growth, SYBR Green, 72 h | Potency, µM (titrated, usually from 28.9 µM), hits mostly inhibitors | 120,000 tested, 4.3% active; active = well fitted inhibition curve with a large enough effect; note: nearly all actives have a fitted effect of over 65% in size
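Infected erythrocytes (Dd2, 0.3% parasitemia, 2.5% hematocrit final) are added to compound in RPMI-1640/Albumax II medium, grown 72 h at 37C in low oxygen, then lysed with saponin/Triton-X containing SYBR Green and read by fluorescence.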
Large screens that a line does not name were inactive.

CC1=C[C@@H](CN(C)Cc2cccnc2)[C@H](C(C)C)C[C@H]1Cc1nnc(-c2ccc([N+](=O)[O-])cc2)o1	Pf Dd2 inh 4.5µM
COc1ccc(C(=O)NCCn2ccn3nc(-c4ccc(C)cc4C)cc3c2=O)cc1F	none
COc1ccc(CCC(=O)NCCc2csc(-c3cccc(C)c3)n2)cc1	none
COc1ccc(C(=O)NCc2nnc3ccc(-c4ccc(Cl)cc4)nn23)cc1OC	none
Fc1ccc(-c2nc3c4c(-c5ccccc5)c(-c5ccccc5)oc4ncn3n2)cc1	none
CCNc1ncc(C(=O)N[C@H](c2cccs2)C2CC(O)C2)cn1 (stereo partly drawn)	none
COc1ccccc1C(=O)Nc1nc2n(n1)C(c1ccc(F)cc1)C=C(c1ccc(Cl)cc1)N2 (stereo not drawn)	Pf Dd2 inh 4.5µM
Cc1noc(C)c1CC(=O)N1CC(c2noc(C3CCCN3C)n2)C1 (stereo not drawn)	none
COCCN1CCN(C[C@@H]2C=C(C)[C@H](Cc3nnc(C)o3)C[C@H]2C(C)C)CC1	none
CCOC(=O)c1c(NC(=O)c2ccccc2OCC)sc2c1CCC(CC)C2 (stereo not drawn)	none
CC1=C[C@@H](CNC(=O)C2CC2)[C@H](C(C)C)C[C@H]1Cc1nc2ccccc2n1C	none
CCCc1noc(-c2ccn3c(CNC(=O)c4ccc(C)cc4C)nnc3c2)n1	none
Cc1cccc(-c2nc(C)c(CCNC(=O)C(=O)Nc3ccc(C)c(C)c3)s2)c1	none
CCCn1c2ccc(C)cc2c2nnc(SCCN3CCCCC3)nc21	Pf Dd2 inh 8.9µM
CN(C)C(=O)c1nc(-c2cc(Cl)cc(Cl)c2)c2ccccn12	none
Cc1cccc(Nc2nc(Nc3cccc(C)c3)nc(N3CCOCC3)n2)c1	Pf Dd2 inh 11µM
CN1C(=O)C(c2ccccc2)CC12CCN(C(=O)Cc1ccccn1)CC2 (stereo not drawn)	none
CN1CCN(CCCNC(=O)c2cnn(-c3ccccc3)c2C2CCN(C(=O)OC(C)(C)C)CC2)CC1	none
COCCNc1ncccc1-c1noc([C@@H]2CCCN2Cc2cc(OC)c(OC)c(OC)c2)n1	none
COCc1nc(C2CCCN(C(=O)Cc3cccc(OC)c3)C2)no1 (stereo not drawn)	none
COCCOC(=O)C1=C(C)N=C2SC=C(CC(=O)Nc3cccc(OC)c3)N2C1c1ccccc1 (stereo not drawn)	none
CCNC(=O)N1CCCCCNC(=O)CC1c1ccccc1 (stereo not drawn)	none
CCc1ccc(NC(=O)CN(c2ccc(Cl)cc2)S(=O)(=O)c2ccsc2C(=O)OC)cc1	Pf Dd2 inh 11µM
COC(=O)C(C)Sc1ncnc2c1c(-c1ccccc1)cn2-c1ccc(F)cc1 (stereo not drawn)	Pf Dd2 inh 5.6µM
CC(C)c1cnc(-c2cccnc2)[nH]1	none
CN1CCC(Cc2ccc(C(=O)O)cc2)CC1	none
COc1cccc(C(=O)N2CCC[C@H]2c2nc(-c3ccc(OC)c(OC)c3)no2)c1	none
Cc1ccc(C2Cn3nnc(C(=O)NCc4ccc(F)cc4)c3CO2)cc1 (stereo not drawn)	none
CCc1nn(Cc2cc(C)ccc2C)c(=O)c2cc3cc(C)ccc3n12	none
COc1ccccc1CN1CCC(CNC(=O)c2cnn(-c3ccc(Cl)cc3)c2C2CCN(C(=O)OC(C)(C)C)CC2)CC1	Pf Dd2 inh 1.3µM
CCNC(=O)N1[C@@H]2CC[C@H]1CC(NC(=O)c1ccc(F)cc1)C2 (stereo partly drawn)	none
OCC1(CC2CC2)CCCN(Cc2noc(C3CC3)n2)C1 (stereo not drawn)	none
COc1cccc(CN2CCCCCCNC(=O)CC2c2ccccc2)c1OC (stereo not drawn)	Pf Dd2 inh 7.94µM
COc1ccc(NC(=O)C2CCCN(c3ncnc4onc(C)c34)C2)cc1OC (stereo not drawn)	none
COc1ccc(-c2cc(-c3c(C)noc3C)c3cncn3c2)cc1OC	Pf Dd2 inh 7.1µM
O=C(NCc1ccc(F)cc1)N1CCCC(Cc2noc(-c3cnccn3)n2)C1 (stereo not drawn)	none
O=C(Nc1ccc(=O)n2c1[C@@H]1C[C@@H](CN(C(=O)COc3ccccc3)C1)C2)c1ccccc1	none
CCOc1ccc(CC(=O)NC2CCN(c3cc(-c4cccs4)[nH]n3)C2)cc1OCC (stereo not drawn)	none
COc1ccc(-c2noc([C@@H]3C[C@@H](O)CN3Cc3ccc(S(C)(=O)=O)cc3)n2)cc1	none
CCOc1ccc(NC(=O)c2c(NC(=O)c3cccc(C)c3)sc3c2CCC3)cc1	none
Fc1ccc(C2Cn3nnc(-c4nc(C5CC5)no4)c3CO2)cc1 (stereo not drawn)	none
Cc1cc2nn(-c3ccccc3)nc2cc1NC(=O)c1cccc2c(Cl)cccc12	none
CC(C)CN1CC2(C1)C(=O)N(Cc1ccccc1F)C(=O)[C@@H]1C[C@@H](O)CN12	none
CCCn1c(C)cnc1CC1CCN(C(=O)c2c(C)noc2C)CC1	none
Cc1ccc(-n2c(/C=C/c3cc(Br)cs3)nc3ccccc3c2=O)cc1C	none
Cc1cc(C)cc(NC(=O)c2sc3nc(-c4ccccc4)cn3c2C)c1	none
CC1(C(=O)NCc2cc(F)cc(F)c2)CCOCC1	none
COCC(=O)N[C@H]1CCN(C(=O)COC)[C@H](C(=O)N[C@@H](Cc2cccs2)C(N)=O)C1	none
